Results published in ChEMBL document CHEMBL4513146, “CO-ADD screening of Karazin Kharkiv National University (Ukraine) compounds”.
Results with a measured potency or affinity are listed apart.

Experiments:
Staphylococcus aureus = details: Concentration 32 ug.mL-1;; ASSAY_TEST Inhibition of Bacterial Growth; detection method Absorption (OD600); MEDIA CAMHB; plate type 384well; NBS; CORNING #3640; time 18 hr
Escherichia coli = details: Concentration 32 ug.mL-1;; ASSAY_TEST Inhibition of Bacterial Growth; detection method Absorption (OD600); MEDIA CAMHB; plate type 384well; NBS; CORNING #3640; time 18 hr

SMILES | Inhibition (Staphylococcus aureus) | Inhibition (Escherichia coli)
CCOc1ccc(-n2ccn3c(SCc4cccc(C(F)(F)F)c4)nnc3c2=O)cc1 | 18.58% | 1.02%
COc1cc(NC(=O)C(C)Sc2nnc3c(=O)n(-c4ccc(F)cc4)ccn23)cc(OC)c1 (centres undefined) | 6.77% | -6.93%
Cc1ccccc1Oc1nccn2c(=O)n(CC(=O)Nc3ccccc3C(F)(F)F)nc12 | 10.19% | 1.35%
COc1cccc(-n2ccn3c(SCc4cccc(F)c4)nnc3c2=O)c1 | 11.5% | -8.02%
Cc1cccc(Oc2nccn3c(=O)n(CC(=O)N4CCN(c5ccccc5F)CC4)nc23)c1C | -3.04% | -9.87%
O=C(Cn1nc2c(Sc3cccc(F)c3)nccn2c1=O)Nc1ccc(F)c(Cl)c1 | -0.79% | -15.42%
O=C(CSc1nnc2c3cc(-c4ccc(F)cc4)nn3ccn12)Nc1ccccc1C(F)(F)F | -6.75% | -13.58%
Cc1ccc(Oc2nc3ccccc3n3c(=O)n(CC(=O)Nc4ccc5c(c4)OCO5)nc23)cc1 | 1.4% | -7.69%
CC(C)NC(=O)CCn1c(=O)c2ccccc2n2c(=O)n(CC#N)nc12 | -1.98% | 0.48%
CCC(Sc1nnc2c(=O)n(-c3ccc(F)cc3)ccn12)C(=O)Nc1cc(OC)cc(OC)c1 (centres undefined) | 15.63% | -3.99%
COc1cccc(Oc2nccn3c(=O)n(CC(=O)Nc4ccc5c(c4)OCCO5)nc23)c1 | 9.52% | -8.9%
Cc1cccc(N(Cc2ccc(F)cc2)S(=O)(=O)c2cccn3c(C)nnc23)c1 | 15.38% | -0.37%
Cc1cccc(NC(=O)Cn2nc3c(Sc4ccccc4)nccn3c2=O)c1 | -16.15% | -1.95%
CCC(Sc1nnc2c(=O)n(-c3ccccc3)ccn12)C(=O)Nc1ccc(OC)cc1OC (centres undefined) | 10.76% | 0.69%
COc1ccc(CCn2c(=O)c3sccc3n3c(=O)n(Cc4ccccc4Cl)nc23)cc1OC | 1.03% | -4.64%
O=C(CSc1nnc2c(=O)n(-c3cccc(F)c3)ccn12)NCCc1ccccc1 | -2.66% | -10.98%

SMILES | Inhibition (Staphylococcus aureus) | Inhibition (Escherichia coli)
COc1ccc(-c2cc3c4nnc(CCC(=O)NCc5ccccc5Cl)n4ccn3n2)cc1 | 0.8% | -2.58%
O=C(Cn1nc2c(SC3CCCCC3)nccn2c1=O)Nc1ccc(Cl)cc1F | 4.94% | -2.75%
COc1ccc(NC(=O)C(C)Sc2nnc3c(=O)n(-c4ccccc4)ccn23)cc1 (centres undefined) | 4.59% | 4.26%
Cc1c(Cl)cccc1-n1ccn2c(=O)n(Cc3cccc(F)c3)nc2c1=O | 9.54% | -6.71%
O=C(CSc1nnc2c(=O)n(-c3ccc(F)c(F)c3)ccn12)c1cccc(Cl)c1 | 13.4% | -3.45%
COC(=O)c1ccc(NC(=O)Cn2nc3c4sc(N5CCCC5)nc4ncn3c2=O)cc1 | -12.82% | -9.22%
COc1ccc(NC(=O)CSc2nnc3c(=O)n(-c4cccc(OC)c4)ccn23)cc1 | 14.04% | -12.03%
O=C(CSc1nnc2c(=O)n(-c3cccc(F)c3)ccn12)Nc1ccc(Br)cc1F | 15.57% | -1.22%
O=C(CCc1nnc2c3cc(-c4ccc(Cl)cc4)nn3ccn12)N1CCN(c2ccccn2)CC1 | 5.65% | -0.84%
CCOc1ccc(-n2ccn3c(SCC(=O)c4ccc(C)cc4)nnc3c2=O)cc1 | 16.97% | -1.19%
O=C(Cn1nc2c(N3CCOCC3)nccn2c1=O)NCc1ccccc1Cl | 17.61% | 4.36%
Cc1cc(C)cc(NC(=O)Cn2nc3c(N4CCCC4)nccn3c2=O)c1 | 12.35% | -0.75%
O=c1c2nnc(SCc3ccccc3F)n2ccn1-c1ccc(F)cc1 | 19.41% | -3.23%
CCCCN(C)c1ccc2nnc(CCc3nc(-c4ccc(C(F)(F)F)cc4)no3)n2n1 | 7.8% | -3.35%
CCOc1ccc(NC(=O)Cn2nc3c(Oc4cccc(OC)c4)nccn3c2=O)cc1 | 13.11% | 1.75%
CCOc1ccc(NC(=O)Cn2nc3c(Sc4ccc(C)cc4C)nccn3c2=O)cc1 | 0.32% | -7.3%
